# Source: PubChem BioAssay (NCATS)
# Results filed as inconclusive are left out. Where a call stands in place of a potency, no number is given. Calls of active or inactive are those of the source. Calls come from the whole dose curve; as a rule, active = well fitted curve in the direction sought with a large enough effect; inconclusive = small, poorly fitted or top-dose-only effect, or another doubt; inactive = no such curve, though single readings can be large; an effect the other way counts as inactive or inconclusive.
# System: not listed separately
# Assay: qHTS for Inhibitors of the Aldehyde Dehydrogenase Family (ALDH1A2, ALDH1A3, ALDH2, ALDH3A1) (AID 2061307); note: nearly all actives have a fitted effect of over 50% in size; for potency: test system not described further here
# Details: ALDH inhibition qHTS; series mostly up to 50.3 µM
# Potency is the fitted concentration of half-maximal effect.
row,SMILES,Potency
1,Cc1cc(C)c2c(N)c(C(=O)NCc3ccc(Cl)cc3)sc2n1,1.12 µM (active)
2,OC[C@H]1O[C@@H](Oc2ccc(O)c3cccc(O)c23)[C@H](O)[C@@H](O)[C@@H]1O,7.83 µM (active)
3,COc1cc2c(cc1NS(=O)(=O)c1ccc(Br)cc1C)n(C)c(=O)n2C,inactive
4,CN(C)c1ccc(NC(=O)NS(=O)(=O)c2ccc(Cl)cc2)cc1,6.34 µM (active)
5,O=C(Nc1ccc(S(=O)(=O)C(F)(F)F)cc1)C1=CCN(c2ncccc2C(F)(F)F)CC1,inactive
6,CCOC(=O)N1CCC(CN(Cc2ccc(Cl)cc2)Cc2ccc([N+](=O)[O-])s2)C1 (stereo unspecified),inactive
7,COc1c(C(C)C)c(O)c(O)c2c1C(OC)[C@H]1OC(=O)[C@@]23CCCC(C)(C)[C@H]13 (stereo partly specified),inactive
8,CO[C@]1(NC(=O)CSC(F)F)C(=O)N2C(C(=O)O)=C(CSc3nnnn3CCO)CO[C@H]21,inactive
9,COC(CCc1ccc(O)cc1)CC(=O)CCc1ccc(O)cc1 (stereo unspecified),inactive
10,CC(C)c1ccc2c(c1)CCC1[C@](C)(C(=O)O)CCC[C@]21C (stereo partly specified),inactive
11,O=C(NNc1ccccc1)c1ccncc1,inactive
12,Cn1c(N2CCCCS2(=O)=O)nc(C(=O)NCc2ccc(F)cc2)c(O)c1=O,12.7 µM (active)
13,OCC1OC(Oc2cc(O)cc(/C=C/c3ccc(OC4OC(CO)C(O)C(O)C4O)cc3O)c2)C(O)C(O)C1O (stereo unspecified),10 µM (active)
14,O=C(O)c1cc(-c2c(-c3ccccc3)nn3ccccc23)n[nH]c1=O,inactive
15,Cc1c(Cc2ccc3ccccc3n2)c2cc(F)ccc2n1CC(=O)O,3.18 µM (active)
16,CC1=CCC2C(C)(CO)CCCC2(CO)C1CO (stereo unspecified),inactive
17,Oc1ccc(O)cc1,11.3 µM (active)
18,CC(NC(=O)CC(=O)O)c1nc2ccccc2c(=O)[nH]1 (stereo unspecified),inactive
19,O=C(/C=C/c1ccc(O)c(O)c1)O[C@@H]1[C@@H](O)[C@H](OC2CCCCC2O)O[C@H](CO)[C@H]1O (stereo partly specified),inactive

# Molecular target: Aldehyde dehydrogenase, mitochondrial (Homo sapiens) (UniProt P05091)
# Assay: qHTS for Inhibitors of the Aldehyde Dehydrogenase Family (ALDH2) Primary screen (AID 2061308); note: nearly all actives have a fitted effect of over 55% in size
# Details: ALDH2 enzyme inhibition qHTS, 1536-well; series mostly up to 56 µM
row,SMILES,Potency
1,Cc1cc(C)c2c(N)c(C(=O)NCc3ccc(Cl)cc3)sc2n1,inactive
2,COc1cc(N2CCOCC2)ccc1Nc1ncc(F)c(Nc2ccccc2NS(C)(=O)=O)n1,inactive
3,Cc1c(C)c(NCC(=O)N(C)C2CCN(Cc3ccc(C(N)=O)cc3)CC2)c(C)c(C)c1N,inactive
4,O=C(Nc1ccc(S(=O)(=O)C(F)(F)F)cc1)C1=CCN(c2ncccc2C(F)(F)F)CC1,25.1 µM (active)
5,Cc1c(-c2ccc3c(c2)OCO3)oc2ccc(C(O)C(C)O)cc12 (stereo unspecified),inactive
6,CC1(C)C(O)CCC2(C)C1C(O)C=C1COC(=O)C12O (stereo unspecified),inactive
7,OC[C@H]1O[C@@H](Oc2cc(O)cc(-c3cc4ccc(O[C@@H]5O[C@H](CO)[C@@H](O)[C@H](O)[C@H]5O)cc4o3)c2)[C@H](O)[C@@H](O)[C@@H]1O,inactive
8,C=C[C@H]1C(O[C@@H]2O[C@H](CO)[C@@H](O)[C@H](O)[C@H]2O)OC=C2C(=O)N3CCc4c([nH]c5ccccc45)C3CC21 (stereo partly specified),inactive
9,O=C(OC[C@H]1O[C@@H](Oc2ccccc2CO)[C@H](O)[C@@H](O)[C@@H]1O)c1ccccc1,inactive
10,CC(CNS(=O)(=O)C(C)C)c1ccc(-c2ccc(C#N)cc2)cc1 (stereo unspecified),inactive
11,COC(=O)C[C@H]1[C@]2(C)C3=C(C)[C@H](c4ccoc4)C[C@H]3O[C@@H]2[C@H](OC(C)=O)C2[C@](C)(C(=O)OC)C=CC(=O)[C@@]21C (stereo partly specified),inactive
12,OCC1OC(Oc2cc(O)cc(/C=C/c3ccc(OC4OC(CO)C(O)C(O)C4O)cc3O)c2)C(O)C(O)C1O (stereo unspecified),inactive
13,COc1cc(C2c3cc4c(c(O)c3CC(CO)C2C(=O)O)OCO4)cc(OC)c1O (stereo unspecified),inactive
14,COc1ccc(/C=C/C(=O)O[C@@H]2[C@@H](O)[C@@H](O)[C@H](O[C@@H]3C=C(CO)[C@H]4[C@H](O[C@@H]5O[C@H](CO)[C@@H](O)[C@H](O)[C@H]5O)OC=C[C@H]43)O[C@H]2C)cc1O,inactive
15,O=C(O)c1cc(-c2c(-c3ccccc3)nn3ccccc23)n[nH]c1=O,inactive
16,Cc1c(Cc2ccc3ccccc3n2)c2cc(F)ccc2n1CC(=O)O,inactive
17,COc1cc(C2OCC3C(c4ccc(OC5OC(CO)C(O)C(O)C5O)c(OC)c4)OCC23)ccc1O (stereo unspecified),inactive
18,CC1=CCC2C(C)(CO)CCCC2(CO)C1CO (stereo unspecified),inactive
19,COc1c(C)c(C(=O)c2ccc(N)c(C(=O)O)c2)n2ccccc12,inactive
20,COc1cc([C@H]2OC[C@](O)(Cc3ccc(O[C@@H]4O[C@H](CO)[C@@H](O)[C@H](O)[C@H]4O)c(OC)c3)[C@@H]2CO)ccc1O,inactive
21,CC(=O)c1c(C)cccc1O[C@@H]1O[C@H](CO)[C@@H](O)[C@H](O)[C@H]1O,inactive
22,NC(=O)[C@@H]1CC[C@H](c2ccc(OCc3ccccc3F)cc2)N1,inactive
23,COc1cc(/C=C/C(=O)O[C@H]2[C@H](O)[C@@H](CO)O[C@@]2(CO)O[C@H]2O[C@H](COC(=O)c3ccc(O)cc3)[C@@H](O)[C@H](O)[C@H]2O)cc(OC)c1OC,inactive
24,CC(NC(=O)CC(=O)O)c1nc2ccccc2c(=O)[nH]1 (stereo unspecified),inactive
25,O=C(/C=C/c1ccccc1)O[C@@H]1[C@@H](CO)O[C@@](CO)(O[C@H]2O[C@H](CO)[C@@H](O)[C@H](O)[C@H]2O)[C@H]1O,inactive
26,CC1=C(CCC(C)O[C@@H]2O[C@H](CO)[C@@H](O)[C@H](O)[C@H]2O)C(C)(C)CCC1=O (stereo partly specified),inactive
27,CC1CCC2C(C(=O)O)=COC(O[C@@H]3O[C@H](CO)[C@@H](O)[C@H](O)[C@H]3O)C12 (stereo partly specified),inactive
